# Assay outcomes: PubChem, National Center for Advancing Translational Sciences (NCATS)
# Only some compounds are listed: those with a hit (about 19% of all), similar ones and a draw of the others.
# Pf growth 96h = Primary qHTS for delayed death inhibitors of the malarial parasite plastid, 96 hour incubation | P. falciparum luciferase reporter growth, 96 h | Potency, µM (highest dose often 28.7 µM), inactives show at the top dose activity change, negative = inhibition, most hits filed as inhibitors | 320,000 compounds, 6.9% hits; also: potency is read from the fitted curve at half-maximal effect; % is scaled to controls: 0 for no effect and ±100 for the full control effect
#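 96 h incubation, 37 C, 5% CO2, of luciferase-reporter P. falciparum-infected RBCs (2% hematocrit, 0.05% parasitemia final) with test compounds; endpoint luminescence.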
# Shiga toxin inh = A qHTS for Small Molecule Inhibitors of Shiga Toxin | Vero cells, Shiga toxin protein synthesis inhibition reporter | inhibition, % at 38.7 µM | 290,000 compounds, 9.2% hits | AID 2315, 2010; in the data active = inhibition mostly above about 28%, no sharp cut-off; inactive = mostly below about 43%; also: 0% is about no effect
# MARV entry inh = qHTS for inhibitors of binding or entry into cells for Marburg Virus. AID 540276, 2011. 300,000 compounds, 1.8% hits. Potency, µM (doses to about 37.8 µM), without a hit: at the highest dose activity change, negative = inhibition, usual class: inhibitors. Marburg virus pseudotyped entry inhibition, cell reporter; calls by dose curve; tested in HEK293 cells; also: potency is read from the fitted curve at half-maximal effect; % is scaled to controls: 0 for no effect and ±100 for the full control effect
# CHX counter = Cycloheximide Counterscreen for Small Molecule Inhibitors of Shiga Toxin; max response, %; 300,000 compounds, 12% hits; cell reporter, cycloheximide protein synthesis inhibition counterscreen; in the data active = max response mostly above about 13%, no sharp cut-off; inactive = mostly below about 14%; also: read at 38.3 µM for the half of the compounds with a filed dose; 0% is about no effect
# Pf growth 48h = Primary qHTS for delayed death inhibitors of the malarial parasite plastid, 48 hour incubation; Potency, µM (doses to about 28.7 µM), inactives show at the highest dose activity change, negative = inhibition, most hits filed as inhibitors; P. falciparum luciferase growth in erythrocytes, 48 h; 310,000 compounds, 5.9% hits; also: potency is read from the fitted curve at half-maximal effect; % is scaled to controls: 0 for no effect and ±100 for the full control effect
#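 Cell-based growth assay: transgenic P. falciparum expressing firefly luciferase, cultured in red cells within RPMI 1640 containing 0.5% w/v Albumax, 24 mM bicarbonate and gentamycin. A drop in luciferase activity indicates inhibition.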
# LASV entry inh = qHTS for Inhibitors of binding or entry into cells for Lassa Virus; Potency, µM (top dose mostly 37.9 µM), inactives show at the top dose activity change, negative = inhibition, most hits filed as inhibitors; Lassa virus pseudotype entry inhibition, cell reporter; 300,000 compounds, 1.2% hits; calls by dose curve; tested in HEK293 cells; also: potency is read from the fitted curve at half-maximal effect; % is scaled to controls: 0 for no effect and ±100 for the full control effect; nearly all actives have a fitted effect of over 50% in size
# Active calls of the source: *; ? = inconclusive; . = not tested or not shown; ! = a repeat was not active; [ ] = dose if it differs, or a comment. Unless noted, calls follow the shape of the dose curve; as a rule, active = well fitted inhibition curve with a large enough effect; inconclusive = small, poorly fitted or top-dose-only effect, or another doubt; inactive = no such curve, though single readings can be large or run the other way.
SMILES,Pf growth 96h,Shiga toxin inh,MARV entry inh,CHX counter,Pf growth 48h,LASV entry inh
Cc1ccc(N=Cc2c(O)c3ccccc3n(C)c2=O)cc1,0.1%,58.9,6.9%,13.7*,7.9%,13.0%
CCc1ccc(C2NC(=S)NC3=C2C(=O)CCC3)cc1 (configuration not stated),?,-19.5,?,2.5,?,2.9%
CC(Nc1ccc2c(c1)OCCO2)C(=O)N1c2ccccc2CC1C (configuration not stated),-18.1%,37.2,-1.6%[46.1 µM],23.6,39.6%,8.91µM*
CC(C)Oc1cccc(-c2nnc(SCC(=O)Nc3ccc4c(c3)OCCO4)n2N)c1,46.9%,99.9,-0.7%,34.2*,62.1%,-5.8%
CCc1cccc(C)c1NC(=S)NCc1ccc2[nH]c(C)cc2c1,10.4µM*,-1.9,-31.8%,-2.5,13.1µM*,?
Cn1nc(C(=O)OCC(=O)Nc2cccc(S(=O)(=O)N3CCCC3)c2)c2ccccc2c1=O,-11.9%,-3.9,.,-4.9,11.7µM*,.
N/C(=N\S(=O)(=O)c1ccc(Cl)s1)c1ccccc1,19.2%,22.9,-8.7%,-1.4,17.6%,0.0%
COC(=O)c1ccccc1NC(=O)Nc1cccc(C)n1,?,-8.4,.,-1.5,43.2%,.
CCOc1ccc(N2C(=O)CNC2=S)cc1,?,-11.2,-22.2%[46.1 µM],0.5,-1.7%,-3.1%
Cc1c(O)c(=O)c2ccccc2n1C,0.5%,-17.0,41.8%[14.2 µM],-6.3,19.3%,-3.9%
c1cnc2c(OCc3cn4cccnc4n3)cccc2c1,.,77.4,8.0%,27.9*,52.3%,18.7%
CCSc1ccc(NC(=O)c2cccnc2)cc1,42.5%,47.4,-2.2%[46.1 µM],33.5*,77.9%,9.2%
O=C(NCC(F)(F)F)Nc1cccnc1,14.7µM*,-2.5,?,-0.8,-19.1%,3.2%
Cc1cc(C(=O)N2CCc3ccccc3C2)no1,29.0%,13.0,.,18.9*,23.3%,.
CN1CCc2ccccc2Cc2[nH]c3ccccc3c2CC1,6.57µM*,.,11.2µM*!,.,8.28µM*,-6.6%
CCc1ccc(-c2cn3nc(C)c(C)nc3n2)cc1,90.4%,-23.7,2.06µM*,-0.9,31.3%,?
CC1CCC(C(C)C)C(OC(=O)C[n+]2cc(-c3ccc(Cl)cc3)n3c2CCC3)C1 (configuration not stated),?,8.8,.,-3.8,?,.
O=C1C(Cl)=C(N2CCOCC2)C(=O)N1CCc1ccccc1,?,133.5*,-7.5%,47.0*,105.5%,-20.8%
Clc1ccc(Cl)c(-c2nc(-c3ccncc3)no2)c1,?,.,-0.3%,-2.4,14.2%,-7.9%
CCOC(=O)c1sc(N)c(C(=O)OCC)c1C,64.0%,80.8*,3.2%,51.3*,65.6%,?
CCOC(=O)CNC(=O)CSc1nccn1Cc1ccco1,39.0%,-7.8,-20.3%,-1.8,3.8%,15.3%
N[C@@H](Cc1ccc(O)c(O)c1)C(=O)O,2.9%,.,15.8µM*!,.,-2.8%,?
CCOc1ccc(C(=O)N/N=C/c2ccccc2[N+](=O)[O-])cc1,334.7%,102.1*,11.6µM*,73.0*,292.1%,?
O=C(C=Cc1cccs1)c1ccc(Cl)s1,.,.,?,.,.,-4.8%[46.1 µM]
Cc1c(C(C)(C)C)c(C=S)n2ccccc12,10.4µM*,-0.8,-3.7%,-2.7,.,-6.3%
SMILES,Pf growth 96h,Shiga toxin inh,MARV entry inh,CHX counter,Pf growth 48h,LASV entry inh
Cc1cc(C)cc(-n2nnc(C(=O)NCc3ccccc3)c2N)c1,?,1.4,6.0%,6.5,13.1µM*,19.5%
COc1ccc(NC(=O)CN(C)CC(=O)Nc2cccc3ccccc23)c(OC)c1,-9.3%,.,12.3%,.,?,1.1%
CCCc1cc(C(=O)N2CCCC(Cc3cccc(Cl)c3)(C(=O)OCC)C2)n(C)n1 (configuration not stated),?,65.0*,.,17.9,?,.
CCOC(=O)c1c(C)[nH]c(C(=O)CN2C(=O)NC(C)(c3ccc4ccccc4c3)C2=O)c1C (configuration not stated),5.22µM*,-11.0,?,-0.7,?,-26.6%[14.3 µM]
Cc1cccc2c1N(CCCOc1ccc(C(C)(C)C)cc1)C(=O)C2=O,9.28µM*,-30.5,.,-2.0,.,.
COc1ccc2oc(-c3ccccc3)c(C(=O)O)c2c1,?,7.7,.,-6.0,12.5%,.
COc1ccc(CN2C(=O)c3ccccc3C2=O)cc1C(=O)N(C)CC(=O)Nc1c(C)cccc1C,6.3%,.,.,.,?,.
COc1ccc(-n2c(Cc3ccccc3)nnc2SCc2nc(-c3ccccc3C)no2)cc1,.,.,?,.,.,-22.3%[46.1 µM]
Cc1ccc(NC(=O)NCc2ccc3[nH]c(C)cc3c2)cc1,56.4%,40.8*,.,44.9,-11.8%,.
Cc1cc(C(=O)COC(=O)CC2Sc3ccccc3NC2=O)c(C)n1-c1cccc(C(F)(F)F)c1 (configuration not stated),-4.3%,22.7,1.2%,11.4,?,0.1%
Cc1ccccc1NC(=O)Cc1nc(COC(=O)COc2cccc(C)c2C)cs1,-2.2%,.,0.2%[46.1 µM],.,?,20.4%
Cc1cccc(-c2cc3c(N=O)c4ccccc4c-3n[nH]2)c1,44.8%,103.8*,?,45.9*,37.8%,?
COc1ccccc1N1CCN(S(=O)(=O)c2ccc(F)cc2)CC1,?,2.7,-13.2%,10.1,?,-28.7%[14.3 µM]
CC(=O)c1ccc(N2CCN(C(=O)C(=O)c3c(C)[nH]c4ccccc34)CC2)cc1,35.8%,16.4,-16.1%,15.4*,-12.9%,-1.9%
CCC1CCCCN1CCN1C(=O)C2C(C(=O)Nc3cccc(OC)c3)C3C=CC2(O3)C1C(=O)NC1CCCCC1 (configuration not stated),-17.2%,11.1,?,-5.6,8.28µM*,12.2%[46.1 µM]
CCc1nn2cc(C(=O)c3cc(Cl)ccc3O)cnc2c1-c1ccc(F)cc1,?,-29.2,-1.8%,-2.1,6.57µM*,?
CCc1ccc(NC(=O)CSc2nnc(-c3n[nH]c4ccccc34)n2-c2ccccc2)cc1,50.1%,-13.2,?,-1.4,-9.2%,-3.9%
COc1ccccc1C(=O)Nc1nc(C)cc(C)n1,.,.,-4.4%[46.1 µM],.,.,-11.4%
Cc1ccc(S(=O)(=O)N2CCN(C3CCC(c4ccccc4)CC3)CC2)cc1 (configuration not stated),16.7%,-2.5,8.2%,-2.6,10.0%,.
COc1cc(OC)c(OC)cc1CN1CCN(S(=O)(=O)c2ccc(NC(C)=O)cc2)CC1,-19.6%,-18.9,5.2%[46.1 µM],-2.0,?,-3.8%
Cc1c(-c2cc(Br)ccc2O)nc2cc3c(cc2c1C)OCO3,?,47.4*,?,37.9*,.,9.1%[46.1 µM]
O=C(CSc1nnc(CNC(=O)c2cccs2)o1)NC1CCCC1,?,15.0,?,0.9,3.1%,11.8%
Cc1ccc(C)c(N2CCN(CCCNC(=O)CCC(=O)N3CCOc4ccc(Cl)cc43)CC2)c1,12.7%,-6.1,.,-1.3,?,.
CC(=O)c1ccc(NC(=O)C2C3CCC(C3)C2C(=O)O)cc1 (configuration not stated),13.1µM*,35.0,?,7.8,-4.6%,-1.8%[46.1 µM]
COc1ccc(/C=N/N2CCN(C)CC2)cc1O,13.1%,3.7,10.6%,0.5,14.6%,-0.8%
Clc1ccc(OCc2cn3cccnc3n2)c2ncccc12,-33.1%,100.6*,-3.9%,34.9*,53.7%,4.7%
O=C(CCN1CCN(c2ccc(F)cc2)CC1)Nc1ccc(F)cc1,22.7%,8.6,0.0%,8.7,-14.8%,-2.4%
Cc1nc2ccccn2c1-c1csc(NCc2ccco2)n1,.,16.9,-15.5%,15.1*,-14.2%,?
